Screening data deposited in PubChem by National Center for Advancing Translational Sciences (NCATS).
D3 ag: qHTS of D3 Dopamine Receptor Agonist: qHTS. D(3) dopamine receptor (Homo sapiens), P35462. D3R DiscoveRx beta-arrestin cells, luminescence, 90 min. max activation, %. 410,000 tested, 0.58% active; in the data active = max activation above about 30%; also: 0% is about no effect
Target sequence (P35462 whole entry, looked up): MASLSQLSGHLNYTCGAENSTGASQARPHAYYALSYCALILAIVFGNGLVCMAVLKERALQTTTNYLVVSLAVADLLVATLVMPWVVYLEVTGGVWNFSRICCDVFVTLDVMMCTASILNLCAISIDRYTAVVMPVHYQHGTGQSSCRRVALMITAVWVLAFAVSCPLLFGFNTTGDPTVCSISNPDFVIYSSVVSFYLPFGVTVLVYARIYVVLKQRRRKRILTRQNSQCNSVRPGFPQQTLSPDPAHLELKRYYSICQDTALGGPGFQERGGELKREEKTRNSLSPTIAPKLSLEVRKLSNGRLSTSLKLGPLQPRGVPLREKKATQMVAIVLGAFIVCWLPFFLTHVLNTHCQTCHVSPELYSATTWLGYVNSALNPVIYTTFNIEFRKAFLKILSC
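Cells at 1500/well, incubated overnight, then treated with pinned compounds (dopamine as control) for 90 min at 37 degrees C. DiscoveRx reagent added for 30 - 60 minutes at room temperature; luminescence read.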
DRD3 antagonist: qHTS of D3 Dopamine Receptor Antagonist: qHTS; 360,000 tested, 2.5% active; AID 652054, 2013; max response, negative = inhibition, %; D(3) dopamine receptor (Homo sapiens), P35462; D3R cells, DiscoveRx beta-arrestin luminescence, antagonist mode; stronger effect = lower value; in the data active = max response below about -50%; inconclusive = no clear call, values can overlap the other calls; also: % is scaled to controls: 0 for no effect and ±100 for the full control effect
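Cells plated overnight at 1500 cells/well, then exposed to library compounds with dopamine controls for 90 minutes at 37 degrees C. DiscoveRx reagent added for 30–60 minutes at room temperature; luminescence read, quantitative HTS format.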
ATXN2 expr inh: Primary qHTS for Inhibitors of ATXN expression; HEK-293 ATXN2-luciferase reporter, luminescence, 24 h; Potency, µM (top dose mostly 57 µM), without a hit: at the highest dose activity change, negative = inhibition, usual class: inhibitors; 360,000 tested, 0.72% active; AID 1745845, 2022; also: potency is read from the fitted curve at half-maximal effect; % is scaled to controls: 0 for no effect and ±100 for the full control effect; nearly all actives have a fitted effect of over 55% in size
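ATXN2-luciferase reporter cells (luciferase flanked by upstream and downstream ATXN2 gene portions) were treated 24 h at 37 °C with compounds at up to 57 uM. SteadyGlo luminescence gave expression; GF-AFC fluorescence gave viability.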
HepG2 viability: qHTS for Inhibitors of TGF-b: Cytotox Counterscreen | 410,000 tested, 0.76% active | Potency, µM (series often up to 46.1 µM), inactives show at the highest dose activity change, negative = cytotoxicity, hits mostly cytotoxic | HepG2 CAGA-GFP viability, ATP luminescence, 18 h; also: potency is read from the fitted curve at half-maximal effect
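HepG2 CAGA-GFP cells (1000/well, DMEM with 1% FBS) received compound, then TGF-beta at 500 pg/mL final, and were incubated 18 hours at 37 degrees C. Viability was read by CellTiter-Glo luminescence. Media-only wells were set as complete cell-killing and DMSO as no toxicity.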
ATXN viability: Viability Counterscreen for Primary qHTS for Inhibitors of ATXN expression; S2 cells (HEK-293 line with an ATXN2-luciferase reporter) viability, CellTiter-Fluor protease fluorescence, 24 h; Potency, µM (titrated, usually from 56.7 µM), hits mostly cytotoxic; 400,000 tested, 0.49% active; AID 651635, 2014; also: potency is read from the fitted curve at half-maximal effect; nearly all actives have a fitted effect of over 40% in size
TGFb inhibitor: qHTS for Inhibitors of TGF-b. HepG2 CAGA-GFP TGF-b/SMAD3 reporter, GFP fluorescence, 18 h; TGF-beta stimulated, 500 pg/mL final. Potency, µM (top dose mostly 46.1 µM), for inactives: top-dose activity, negative = inhibition, usual class: inhibitors. 410,000 tested, 1.2% active. AID 588855, 2011; also: potency is read from the fitted curve at half-maximal effect; % is scaled to controls: 0 for no effect and ±100 for the full control effect; nearly all actives have a fitted effect of over 65% in size
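Inhibition was scored as loss of TGF-beta-induced (500 pg/mL final, 18 hours, 37 degrees C) GFP in HEPG2 cells carrying a CAGA-GFP reporter, in DMEM with 1% FBS. Well GFP was summed per cell; Activity was normalised to unstimulated and stimulated DMSO wells, then concentration-response fitting.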
Numbers without * were called inactive; i = inactive; ? = inconclusive; . = no result given; ! = a repeat was not active. Most compounds without a hit are left out; they make up all but 4.8% or so of the library. Unless noted, calls follow the shape of the dose curve; as a rule, active = well fitted curve in the direction sought with a large enough effect; inconclusive = small, poorly fitted or top-dose-only effect, or another doubt; inactive = no such curve, though single readings can be large; an effect the other way counts as inactive or inconclusive.

SMILES	D3 ag	DRD3 antagonist	ATXN2 expr inh	HepG2 viability	ATXN viability	TGFb inhibitor
Cn1c(=O)c2c(nc(CN3CCN(Cc4ccccc4)CC3)n2Cc2cccc(Cl)c2)n(C)c1=O	-10	-51*	-24%	-25%	?	-12%
CCc1ccccc1N1CSC2=C(C#N)C(c3cc(OC)c(OC)cc3OC)CC(=O)N2C1 (configuration not stated)	-1	-68*	-5%	-43%	i	3%
CCCCN(C=O)c1c(CC)nc2c(OCCn3cccc3)cccn12	-13	-82*	-4%	-51%	i	-17%
CC(C)c1cc(C(=O)NC(C)c2ccccc2)no1 (configuration not stated)	2	.	7%	-4%	i	4%
CC1=C(C#N)C(c2ccc3ncccc3c2)C(C#N)=C(C)N1	18	-61*	1%	-1%	i	1%
Cc1ccc2c(CC(=O)Nc3c(C(=O)Nc4cccc(Cl)c4)oc4ccccc34)coc2c1C	3	.	29%	13%	i	0%
CC1=Nc2cc(C(=O)NCCc3ccc(Cl)cc3)ccc2Sc2c(C)ccc(C)c21	-9	.	11%	-2%	?	7.9µM*
COCCN=C1N[C@@H](c2ccccc2)C(C(=O)OC)=C(C)N1Cc1ccccc1	-19	2	0%	-16%	i	1%
O=C(CN1CCCC1)Nc1ccc(Br)cc1	-1	-17	.	-10%	.	3%
Cc1ccc(NS(=O)(=O)c2cccc3nsnc23)cc1C	6	-18	-2%	3%	i	2%
CCC(CC)COC(=O)C1=C(C)NC(=O)NC1c1ccc(N(C)C)cc1 (configuration not stated)	-5	1	.	7.9µM*	i	?
O=C(COc1ccc2ccccc2c1CN1CCOCC1)N1CCc2ccccc21	-9	-69*	-18%	13µM*	i	?
Cn1ccc2c(-c3ccc(C(C)(C)C)cc3)cc3c(c21)C1CCC3O1 (configuration not stated)	-4	6	52%	-39%	i	11µM*
COc1ccc(Nc2cc(C(=O)NCCCN(C)C3CCCCC3)c3ccccc3n2)c(OC)c1	-19	.	-37%	-75%	32µM*	?
CN(C)CCNc1cccc2sc3ccc(O)cc3c(=O)c12	-7	0	18µM*	-58%	i	4.5µM*
CC1CN(c2ncnc3c2c(-c2ccccc2)cn3-c2ccc(F)cc2)CC(C)O1 (configuration not stated)	-35	-92*	-34%	-1%	i	-19%
Cc1cccc(NC(=O)CSc2nc3ccccc3nc2N2CC(C)OC(C)C2)c1 (configuration not stated)	5	20	-11%	8%	?	?
COc1ccc(OC)c(-c2cc(C(=O)NCc3cccs3)no2)c1	-27	-96*	7%	0%	i	?
COC(=O)/C(=C\c1ccc(O)cc1)c1nc2ccccc2[nH]1	-5	3	.	-3%	i	1%
CCC1(C2CCN(C(=O)c3ccc4ccccc4c3)CC2)NC(=O)N(CCc2scnc2C)C1=O (configuration not stated)	.	.	.	.	i	.
CCOc1ccccc1C(=O)NC1(C(F)(F)F)C(=O)Nc2c1c(=O)[nH]c(=O)n2-c1ccccc1 (configuration not stated)	2	.	13%	1%	i	0%
COc1ccccc1/C=C/CN1CCN(Cc2ccc(C)o2)C(CCO)C1 (configuration not stated)	-14	-77*	-1%	-16%	i	-2%
O=C1c2ccccc2C(=O)N1CC(O)Cn1nnc2ccccc21 (configuration not stated)	1	18	3%	-4%	i	-1%
COc1ccc2cc(C(=O)C3CCCN(C(=O)/C=C/c4ccccn4)C3)ccc2c1 (configuration not stated)	20	25	-15%	13µM*	i	0%
CC(C)OC(=O)c1c(NC(=O)C2c3ccccc3Oc3ccccc32)sc2c1CCCC2	15	.	-2%	5%	i	0%
CC(C)c1nn2c(=O)cc(COC(=O)c3cccs3)nc2s1	4	.	3%	-4%	i	?
